Only some compounds are listed: those with a hit (about 22% of all), similar ones and a draw of the others.
CYP2C19 inhib – blocks human cytochrome P450 2C19; P33261; CYP2C19 Supersomes, luciferin-H EGE luminescence, 30 min; inhibition, % at 5 µM; 96,000 tested, 21% active; AID 778;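 active = CYP2C19 inhibition above a set limit at 5 µM in the primary screen, cut at about 50% in these data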;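 also: plate controls were negative control wells for no effect and 2.5 mM tranylcypromine positive control for full effect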
CYP2C9 act – increases human cytochrome P450 2C9 activity | P11712 | recombinant CYP2C9, luciferin-H conversion, luminescence; stronger effect = higher value; factor 1 = untreated enzyme, 0 = blocked | activation factor at 5 µM | 96,000 tested, 1.4% active | AID 1024;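 active = activation factor of 2 or more for CYP2C9 at a 5 µM dose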;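 also: 0 = sulfaphenazole-blocked wells and 1 = vehicle-only wells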
Target sequence (P11712 whole entry, looked up): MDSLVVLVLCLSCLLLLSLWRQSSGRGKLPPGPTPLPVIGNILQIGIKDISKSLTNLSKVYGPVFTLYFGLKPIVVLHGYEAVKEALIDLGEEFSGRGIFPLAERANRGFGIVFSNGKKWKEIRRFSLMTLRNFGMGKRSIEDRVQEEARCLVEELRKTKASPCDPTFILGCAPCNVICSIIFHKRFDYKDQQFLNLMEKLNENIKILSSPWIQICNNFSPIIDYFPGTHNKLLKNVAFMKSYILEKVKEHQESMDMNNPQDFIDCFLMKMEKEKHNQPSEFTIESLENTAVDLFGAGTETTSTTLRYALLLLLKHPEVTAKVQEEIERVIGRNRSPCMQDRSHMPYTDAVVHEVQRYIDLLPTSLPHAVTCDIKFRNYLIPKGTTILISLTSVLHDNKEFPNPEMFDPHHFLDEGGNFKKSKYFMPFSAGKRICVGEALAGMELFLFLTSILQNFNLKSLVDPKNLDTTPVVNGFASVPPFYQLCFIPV
CYP2C9 inh – blocks human cytochrome P450 2C9. P11712. CYP2C9 Supersomes, luciferin-H conversion, luminescence. inhibition, % at 5 µM. 96,000 tested, 20% active. AID 777;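 active = blocking of liver enzyme CYP2C9 beyond about 50% at 5 µM, limit read from the data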
Measles CPE – protection of cells from measles virus; Measles virus-infected cells, CPE protection, absorbance; protection (pct of control), % at 4 µM; 140,000 tested, 1.5% active; in the data active = protection mostly above about 24%, no sharp cut-off; inactive = mostly below about 26%
CYP2C19 act – activators of human cytochrome P450 2C19. P33261. recombinant CYP2C19, luciferin-H EGE luminescence; stronger effect = higher value; 0 = fully inhibited enzyme, 1 = untreated enzyme. activation factor at 5 µM. 96,000 tested, under 10 active. AID 1025;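 active = activation factor of at least 2 at 5 µM in the primary screen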;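 also: 0 = wells with 2.5 mM tranylcypromine and 1 = vehicle-only wells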
Numbers without * were called inactive.

CC(C)(C)c1cc(NS(=O)(=O)c2ccc3c(c2)OCCO3)on1 was read as Measles CPE 25.
`COC(=O)C1CCN(S(=O)(=O)Cc2ccccc2)CC1` gave CYP2C19 inhib 63*, CYP2C9 act 1.1, CYP2C9 inh -13, Measles CPE 3 and CYP2C19 act 0.4.
`COc1ccc(OC)c(CNc2ccc(F)c(Cl)c2)c1` gave CYP2C19 inhib 30, CYP2C9 act 0.4, CYP2C9 inh 58*, Measles CPE 6 and CYP2C19 act 0.7.
`CCN(CCNC(=O)C1CCCN(S(=O)(=O)c2cnc[nH]2)C1)c1ccccc1` (configuration not stated) gave CYP2C19 inhib 90*, CYP2C9 act 0.1, CYP2C9 inh 95*, Measles CPE 3 and CYP2C19 act 0.1.
For CCOc1ncccc1C(=O)OCC(=O)Nc1cc(C(=O)OC)ccc1C(=O)OC the results were CYP2C19 inhib -2, CYP2C9 act 0.8, CYP2C9 inh 16 and CYP2C19 act 1.
`O=S(=O)(Nc1nc2ccccc2s1)c1ccc(Br)s1` gave CYP2C19 inhib 81*, CYP2C9 act 0, CYP2C9 inh 96*, Measles CPE 9 and CYP2C19 act 0.2.
`CCOC(=O)N1CCN(Cc2c(F)cccc2F)CC1` gave CYP2C19 inhib 76*, CYP2C9 act 0.6, CYP2C9 inh 36, Measles CPE 20 and CYP2C19 act 0.2.
`COc1ccc(CCNc2oc(-c3ccc(OC)c(OC)c3)nc2C#N)cc1` gave CYP2C19 inhib 52*, CYP2C9 act 0.5, CYP2C9 inh 53*, Measles CPE 4 and CYP2C19 act 0.5.
Cc1ccc(N2C(=O)N(CC(=O)c3cc(C)ccc3C)C(=O)C2C)cc1 (configuration not stated) was read as Measles CPE 5.
O=C1c2cccc(OCc3ccc(F)cc3)c2CCN1Cc1ccc(F)cc1 was read as Measles CPE 5.
Screening CN1C(=O)CSc2ccc(NC(=O)NCc3cccnc3)cc21 returned CYP2C19 inhib 56*, CYP2C9 act 0.3, CYP2C9 inh 72*, Measles CPE 31 and CYP2C19 act 0.4.
Screening NC(=O)c1c(-c2ccc(Cl)cc2Cl)csc1NC(=O)Cc1ccccc1 returned Measles CPE 19.
`Cc1nc(-c2cn[nH]c2)c2cc(C)oc2n1` gave CYP2C19 inhib 3, CYP2C9 act 1, CYP2C9 inh 0, Measles CPE 5 and CYP2C19 act 1.
Screening O=C1CCCC2=C1C(c1ccc(OS(=O)(=O)c3ccc(Cl)cc3)cc1)C1=C(CCCC1=O)O2 returned CYP2C19 inhib -10, CYP2C9 act 1.2, CYP2C9 inh -17, Measles CPE 14 and CYP2C19 act 1.1.
`CCc1nc2ccccc2c(C(=O)OCCN2C(=O)c3ccccc3C2=O)c1C` gave CYP2C19 inhib 76*, CYP2C9 act 0.4, CYP2C9 inh 57*, Measles CPE 30 and CYP2C19 act 0.2.
For COc1ccc(OC)c(N(CC(=O)NCc2cccnc2)S(C)(=O)=O)c1 the results were CYP2C19 inhib 71*, CYP2C9 act 0.9, CYP2C9 inh 12, Measles CPE 15 and CYP2C19 act 0.3.
Screening O=C(Cn1cnc2ccccc2c1=O)c1ccc2ccccc2c1 returned CYP2C19 inhib 29, CYP2C9 act 0.9, CYP2C9 inh 13, Measles CPE 2 and CYP2C19 act 0.7.
Screening C=C(C)c1cccc(C(C)(C)NC(=O)Nc2ccc(C)cn2)c1 returned Measles CPE 7.
For COc1ccccc1NC(=O)CN(c1ccc(C23CC4CC(CC(C4)C2)C3)cc1)S(C)(=O)=O the results were CYP2C19 inhib 3, CYP2C9 act 0.4, CYP2C9 inh 64*, Measles CPE 4 and CYP2C19 act 1.
For O=S(=O)(Nc1cccc2nsnc12)c1ccccc1 the results were CYP2C19 inhib 71*, CYP2C9 act 0.1, CYP2C9 inh 86*, Measles CPE 10 and CYP2C19 act 0.3.
For O=C1CSC(c2ccccc2F)N1c1cc(Cl)ccc1O (configuration not stated) the results were CYP2C19 inhib 84*, CYP2C9 act 1.3, CYP2C9 inh -34, Measles CPE 18 and CYP2C19 act 0.2.
For Cc1ccc(-c2cc(C(=O)NCCc3ccccn3)c3ccccc3n2)c(C)c1 the results were Measles CPE 6.
Screening CCS(=O)(=O)NCC(c1cccnc1)N1CCN(c2ccccc2OC)CC1 (configuration not stated) returned CYP2C19 inhib 7, CYP2C9 act 1.2, CYP2C9 inh -17, Measles CPE 33 and CYP2C19 act 0.9.
For CCOC(=O)c1[nH]c2ccccc2c1NC(=O)CCN1CCN(C(=O)OCC)CC1 the results were CYP2C19 inhib 4, CYP2C9 act 1, CYP2C9 inh -2, Measles CPE 1 and CYP2C19 act 1.
`CN(C)c1oc(-c2ccccc2Cl)nc1S(=O)(=O)c1ccccc1` gave CYP2C19 inhib 79*, CYP2C9 act 1.4, CYP2C9 inh -44, Measles CPE 21 and CYP2C19 act 0.2.
O=C(O)CCC(=O)Nc1ccc(-c2nnc(-c3ccco3)o2)cc1 was read as CYP2C19 inhib -10, CYP2C9 act 1.1, CYP2C9 inh -14, Measles CPE 15 and CYP2C19 act 1.1.
Screening Cn1nnnc1SCc1ccc(F)cc1 returned CYP2C19 inhib 56*, CYP2C9 act 1.1, CYP2C9 inh -5, Measles CPE 18 and CYP2C19 act 0.4.
Cc1cc(C)cc(OCC(O)CN2C(=O)NC(C)(C)C2=O)c1 (configuration not stated) was read as CYP2C19 inhib 72*, CYP2C9 act 0.6, CYP2C9 inh 44, Measles CPE 9 and CYP2C19 act 0.3.
For Cc1csc(N(C(=O)c2cccc(S(=O)(=O)N3CCCC3)c2)c2ccccc2)n1 the results were CYP2C19 inhib 13, CYP2C9 act 1, CYP2C9 inh -2, Measles CPE 3 and CYP2C19 act 0.9.
`CCCCC(=O)Nc1ccc(Br)cn1` gave CYP2C19 inhib 57*, CYP2C9 act 0.9, CYP2C9 inh 12, Measles CPE 7 and CYP2C19 act 0.4.
Screening COc1ccc(NC(=O)C2CCCN2S(=O)(=O)c2ccc(C)cc2)cc1 (configuration not stated) returned CYP2C19 inhib 74*, CYP2C9 act 0.3, CYP2C9 inh 75*, Measles CPE 4 and CYP2C19 act 0.3.
`Cc1noc(C)c1CSc1cc(C)c2ccccc2n1` gave CYP2C19 inhib 86*, CYP2C9 act 0.5, CYP2C9 inh 55*, Measles CPE 9 and CYP2C19 act 0.1.
`Cc1ccc(C(=O)CCC2CCCC2=O)cc1` (configuration not stated) gave CYP2C19 inhib 18, CYP2C9 act 1, CYP2C9 inh 0, Measles CPE 12 and CYP2C19 act 0.8.
